Z-score and composite z-score data for nine compounds are collected here from PubChem BioAssay.

Assay [1] is described as follows: E. coli DRC41 culture turbidity changes, primary screen, E. coli filamentation inducer project, strain DRC41, OD650, 48 h (AID 1152).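 Further: E. coli MC1000 strain DRC41 lacking acrAB efflux pump and sulA.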 Conditions: E. coli DRC41 (acrAB sulA), higher = more signal, called active from +8 up or from −8 down.
A short description of assay [2]: small-molecule binders of probe aLefty1, primary screen, biochemical, small-molecule microarray, 635/667 nm fluorescence (AID 1153).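 Further: score merges spot fluorescence with signal-to-noise ratio from the scanned slide images.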 The following applies: higher = more signal.
A short description of assay [3]: PSAC antagonists in infected red cells, primary screen, cell-based, P. falciparum Indochina, OD700, 1 h (AID 1154). The following applies: P. falciparum Indochina infected RBC osmotic lysis, higher = more signal, called active from +8 up or from −8 down.
Assay [4] can be described thus: PSAC antagonists in infected red cells, primary screen, cell-based, P. falciparum Indochina, OD700, 2 h (AID 1155).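 Further: lysis reports solute entry through the parasite surface anion channel PSAC; channel blockers reduce lysis of infected cells.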 Conditions: P. falciparum Indochina infected erythrocytes, osmotic lysis OD700; higher = more signal, called active from +8 up or from −8 down.
Assay [5] is described as follows: osmotic lysis modulators in infected erythrocytes, primary screen, PSAC antagonist project, cell-based, P. falciparum Indochina, OD700, 3 h (AID 1156). Conditions: higher = more signal, called active from +8 up or from −8 down.
A short description of assay [6]: PSAC antagonists in infected red cells, primary screen, cell-based, P. falciparum Indochina, OD700, 18 h (AID 1157). Conditions: P. falciparum Indochina infected erythrocytes, osmotic lysis OD700, 18 h; higher = more signal, called active from +8 up or from −8 down.
A short description of assay [7]: modulators of S6 phosphorylation in cells, primary screen, cell-based, A549, cytoblot, luminescence, serum-stimulated (AID 1158).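 Further: serum-stimulated A549 lung adenocarcinoma cells; signal is phosphorylated S6 detected by cytoblot immunostaining with HRP secondary.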 The following applies: A549 phospho-S6 cytoblot, 5 h, higher = more signal.
Assay [8] deals with NADPH oxidase 2 (Homo sapiens) (UniProt P04839). Nature of the assay: NOX2-dependent H2O2 signal modulators, primary screen, NOX inhibitor project, cell-based, HEK293-NOX2, PMA-stimulated, Amplex Red fluorescence (AID 1159). Further: test concentration not given here. Conditions: 45 min, higher = more signal, called active from +8 up or from −8 down.
The target in assay [9] is NADPH oxidase 4 (Homo sapiens) (UniProt Q9NPH5). The experiment in a line: NOX4-dependent H2O2 signal modulators, primary screen, NOX inhibitor project, cell-based, HEK293-NOX4, tetracycline-induced, Amplex Red fluorescence (AID 1160). Conditions: 45 min, higher = more signal, called active from +8 up or from −8 down.
For assay [10], the target named is NADPH oxidase 5 (Homo sapiens) (UniProt Q96PH1). Nature of the assay: NOX5-dependent H2O2 signal modulators, primary screen, NOX inhibitor project, cell-based, HEK293-NOX5, Amplex Red fluorescence (AID 1161). The following applies: HEK293-NOX5, ionomycin, 45 min, higher = more signal.
The nature of assay [11]: A549 cell viability effects, profiling panel, calcein-AM fluorescence, 48 h, basal (AID 1162). Further: test concentration not given here. Conditions: higher = more signal.
Assay [12] is described as follows: adipocyte viability effects, profiling panel, cell-based, 3T3-L1 adipocytes, calcein-AM fluorescence, 48 h, basal (AID 1163). Further: test concentration not given here. Conditions: 3T3-L1 adipocytes viability, higher = more signal.
Assay [13] in a line: HepG2 cell viability effects, profiling panel, calcein-AM fluorescence, 48 h, basal (AID 1164). Further: test concentration not given here. The following applies: higher = more signal.
Assay [14] is described as follows: MM1S cell viability effects, profiling panel, calcein-AM fluorescence, 48 h, basal (AID 1165).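 Further: viability of MM1S multiple myeloma cells under basal unstimulated conditions; test concentration not given here.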 The following applies: higher = more signal.
Assay [15] in a line: basal RPMI8226 viability, no added stimulus, profiling panel, cell-based, calcein-AM fluorescence, 48 h, PK04 Diversity Set (AID 1166).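 Further: cells grown under basal conditions without added stimulus; test concentration not given here.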 The following applies: RPMI8226 myeloma viability, higher = more signal.
The nature of assay [16]: basal HepG2 mitochondrial membrane potential changes, profiling panel, cell-based, JC-1 fluorescence, 24 h, 100 nL compound (AID 1167). Further: test concentration not given here. Conditions: higher = more signal.
The nature of assay [17]: basal 3T3-L1 adipocyte mitochondrial potential changes, profiling panel, cell-based, JC-1 fluorescence, 3T3-L1 adipocytes, 24 h, 100 nL compound (AID 1168). Further: test concentration not given here. The following applies: JC-1 mitochondrial fluorescence, higher = more signal, called active from +8 up or from −8 down.
Assay [18] can be described thus: basal RPMI8226 mitochondrial membrane potential changes, profiling panel, cell-based, JC-1 fluorescence, 24 h, 100 nL compound (AID 1169). Further: test concentration not given here. The following applies: RPMI8226 myeloma, JC-1 mitochondrial potential fluorescence, higher = more signal.
Assay [19] in a line: basal MM1S mitochondrial membrane potential changes, profiling panel, cell-based, JC-1 fluorescence, 24 h, 100 nL compound (AID 1170). Further: test concentration not given here. Conditions: higher = more signal.
Assay [20] in a line: A549 lung cancer cell viability effects, profiling panel, resazurin fluorescence, 24 h, PK04 Diversity Set (AID 1171). Further: test concentration not given here. The following applies: higher = more signal, called active from +8 up or from −8 down. (In general: Alamar Blue is a resazurin reagent that responds to reducing activity.)

The structures appear in SMILES notation. Calls of active or inactive are those of the source.

Chain of NADPH oxidase 2 (Homo sapiens) (P04839 whole entry, looked up): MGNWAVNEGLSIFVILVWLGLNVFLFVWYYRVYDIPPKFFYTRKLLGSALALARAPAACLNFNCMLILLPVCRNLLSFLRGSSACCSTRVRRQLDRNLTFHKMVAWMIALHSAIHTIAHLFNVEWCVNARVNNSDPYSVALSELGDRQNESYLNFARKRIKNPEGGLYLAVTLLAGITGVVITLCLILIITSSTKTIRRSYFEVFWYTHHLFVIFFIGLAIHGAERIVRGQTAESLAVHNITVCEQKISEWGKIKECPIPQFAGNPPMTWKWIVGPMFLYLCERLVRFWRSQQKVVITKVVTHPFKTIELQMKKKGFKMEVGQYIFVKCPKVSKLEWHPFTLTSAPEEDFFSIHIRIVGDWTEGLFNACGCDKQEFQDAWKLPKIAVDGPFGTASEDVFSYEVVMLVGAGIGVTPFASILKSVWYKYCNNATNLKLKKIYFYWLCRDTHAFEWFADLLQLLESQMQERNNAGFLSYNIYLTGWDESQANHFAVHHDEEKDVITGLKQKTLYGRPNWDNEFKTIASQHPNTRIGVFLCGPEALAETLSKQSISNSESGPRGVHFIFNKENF
Chain of NADPH oxidase 4 (Homo sapiens) (Q9NPH5 whole entry, looked up): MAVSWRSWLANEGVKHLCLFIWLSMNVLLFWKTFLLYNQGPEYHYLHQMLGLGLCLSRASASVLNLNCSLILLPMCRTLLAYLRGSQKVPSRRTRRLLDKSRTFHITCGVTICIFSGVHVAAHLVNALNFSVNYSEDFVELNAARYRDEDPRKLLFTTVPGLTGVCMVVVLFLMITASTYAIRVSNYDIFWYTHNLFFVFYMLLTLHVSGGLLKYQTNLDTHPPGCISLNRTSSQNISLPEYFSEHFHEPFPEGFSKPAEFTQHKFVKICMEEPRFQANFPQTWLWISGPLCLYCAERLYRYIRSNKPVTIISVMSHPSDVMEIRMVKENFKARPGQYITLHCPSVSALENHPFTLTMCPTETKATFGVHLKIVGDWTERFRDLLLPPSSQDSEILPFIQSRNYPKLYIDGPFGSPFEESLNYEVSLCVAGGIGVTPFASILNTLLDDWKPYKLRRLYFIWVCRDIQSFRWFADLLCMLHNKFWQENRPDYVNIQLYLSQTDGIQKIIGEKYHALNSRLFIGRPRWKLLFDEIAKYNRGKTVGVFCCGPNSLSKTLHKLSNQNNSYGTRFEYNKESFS
Chain of NADPH oxidase 5 (Homo sapiens) (Q96PH1 whole entry, looked up): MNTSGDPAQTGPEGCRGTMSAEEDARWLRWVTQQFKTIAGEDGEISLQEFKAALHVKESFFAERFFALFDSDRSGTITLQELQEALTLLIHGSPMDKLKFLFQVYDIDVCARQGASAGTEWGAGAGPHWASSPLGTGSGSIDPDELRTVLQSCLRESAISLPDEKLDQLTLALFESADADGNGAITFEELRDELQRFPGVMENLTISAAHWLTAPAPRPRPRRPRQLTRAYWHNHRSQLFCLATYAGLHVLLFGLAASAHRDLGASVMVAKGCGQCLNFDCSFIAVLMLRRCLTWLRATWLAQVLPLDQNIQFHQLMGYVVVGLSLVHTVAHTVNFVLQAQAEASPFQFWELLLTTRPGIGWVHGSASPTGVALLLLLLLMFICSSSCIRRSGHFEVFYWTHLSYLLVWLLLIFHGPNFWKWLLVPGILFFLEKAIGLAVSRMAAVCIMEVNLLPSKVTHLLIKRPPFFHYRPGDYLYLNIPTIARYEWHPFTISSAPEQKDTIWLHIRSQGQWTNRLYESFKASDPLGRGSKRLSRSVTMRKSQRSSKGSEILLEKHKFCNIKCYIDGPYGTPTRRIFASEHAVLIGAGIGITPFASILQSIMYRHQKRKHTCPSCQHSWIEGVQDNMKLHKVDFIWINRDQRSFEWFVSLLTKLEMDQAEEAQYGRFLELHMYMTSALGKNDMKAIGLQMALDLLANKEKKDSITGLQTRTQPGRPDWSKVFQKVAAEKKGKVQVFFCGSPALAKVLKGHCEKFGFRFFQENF

In the case of `CC(=O)Nc1ccc([C@@H]2N[C@H](C(=O)O)CC[C@H]2C)cc1`, the z-score in [1] is 0.961 (inactive); in [3], -0.188 (inactive); in assay [4], 0.182 (inactive); in assay [5], -0.23 (inactive); in assay [6], -0.267 (inactive); in [7] it was 0.699. For the same compound, the z-score in assay [8] was -0.121 (inactive); in [9], 0.195 (inactive); in assay [10], 0.13; in assay [11] it was 0.858; in [12], 0.122; in assay [13], -0.0918. The z-score was 0.402 in [14]; -0.371 in [15]; 1.14 in [16]; 0.456 (inactive) in assay [17]; -0.355 in [18]; -0.0501 in assay [19]. For the same compound, the z-score in [20] is -0.542 (inactive). The composite z-score in [2] is -0.017.

In the case of `CON=C1[C@H]2CCn3c(=O)n(-c4ccccc4)c(=O)n3[C@H]2[C@H](O)[C@@H]2O[C@H]12`, the z-score was -1.04 (inactive) in [1]; -0.713 (inactive) in assay [3]; -1.53 (inactive) in [4]; -0.801 (inactive) in [5]; -1.77 (inactive) in assay [6]; 1.56 in assay [7]. Also, the z-score was 0.0197 (inactive) in [8]; 0.3 (inactive) in assay [9]; 1.26 in [10]; 0.828 in assay [11]; 0.384 in [12]; 0.739 in assay [13]. In addition, the z-score in [14] is -0.211; in assay [15], 0.483; in assay [16] it was -1.17; in [17] it was 1.86 (inactive); in assay [18], 0.391; in [19], 0.68. The z-score in [20] was -0.378 (inactive). Besides, the composite z-score in assay [2] is -0.108.

Consider `CCOC(=O)[C@H](CC(C)C)NC(=O)CCC1CC(OC(=O)NCc2cccc3ccccc23)CC2(CCCC(COC(=O)NCCc3ccc(Cl)cc3)O2)O1` (stereo not given in full), for which the z-score is 0.692 (inactive) in assay [1]; 3.31 (inactive) in assay [3]; 0.0962 (inactive) in assay [4]; -0.837 (inactive) in [5]; -0.466 (inactive) in assay [6]; 0.367 in assay [7]. Further, the z-score in assay [8] is 0.274 (inactive); in assay [9], 0.623 (inactive); in assay [10], 1.24; in assay [11], -0.539; in [12], -0.23; in assay [13] it was -0.0607. The z-score was -3.16 in [14]; 0.403 in assay [15]; 0.326 in assay [16]; 1.03 (inactive) in [17]; -0.436 in assay [18]; -1.86 in assay [19]. Further, the z-score in assay [20] was 0.384 (inactive). For the same compound, the composite z-score in [2] was -0.14.

As to `COC(=O)NCC=Cc1nc(CCCO)co1`, the z-score in assay [1] is -0.0186 (inactive); in assay [3], 0.0325 (inactive); in [4], 0.496 (inactive); in assay [5], -0.304 (inactive); in [6], -0.145 (inactive); in [7] it was -0.726. The z-score in assay [8] is -0.745 (inactive); in assay [9], 0.996 (inactive); in assay [10], 0.449; in assay [11] it was 0.206; in assay [12], -0.683; in assay [13], 0.392. For the same compound, the z-score in assay [14] was 0.225; in assay [15] it was 0.0204; in assay [16], -0.64; in assay [17], 0.331 (inactive); in [18] it was -0.0369; in assay [19], -0.606. In addition, in assay [20], the z-score was -0.238 (inactive). For the same compound, in assay [2], the composite z-score was -0.164.

`COC(=O)CC=C[C@@H](C)[C@@H](C=NOC[C@H]1O[C@H](c2ccccc2)C=C[C@@H]1Oc1ccc(OC)cc1)OC`: the z-score in assay [1] was -0.425 (inactive); in assay [3] it was 4.7 (inactive); in assay [4], 1.15 (inactive); in assay [5], -0.469 (inactive); in assay [6], 0.393 (inactive); in assay [7], -0.516. Also, the z-score in assay [8] is -0.323 (inactive); in assay [9], 0.338 (inactive); in [10], -0.549; in [11], 0.0124; in [12], -0.701; in assay [13], -0.56. Moreover, the z-score was -0.831 in [14]; -0.209 in [15]; -1.05 in assay [16]; -0.506 (inactive) in assay [17]; 0.16 in [18]; -0.327 in [19]. For the same compound, in [20], the z-score was 1.06 (inactive). Moreover, in assay [2], the composite z-score was -0.148.

On to `CC(CCN1CCc2nc(-c3ccccc3)c(-c3ccccc3)cc2C1)=NOC[C@@H](O)COCc1ccco1`, for which the z-score in assay [1] is 1.17 (inactive); in assay [3], 3.04 (inactive); in assay [4], 0.369 (inactive); in [5] it was 0.686 (inactive); in assay [6], 0.195 (inactive); in [7], 0.615. In addition, the z-score in assay [8] was -0.636 (inactive); in assay [9], -0.00269 (inactive); in assay [10], -0.624; in assay [11], 1.53; in [12], -0.0838; in assay [13], 2.01. The z-score was -0.293 in [14]; 0.465 in assay [15]; 1.65 in [16]; -0.278 (inactive) in assay [17]; 1.09 in [18]; -0.174 in [19]. Further, in [20], the z-score was -0.684 (inactive). The composite z-score in assay [2] was -0.101.

For the compound `CCc1cc2c(nc1CC)CCN(CCC(C)=NOC[C@H]1O[C@H](c3ccccc3)C=C[C@@H]1Oc1ccc(OC)cc1)C2`, the z-score in [1] was -0.563 (inactive); in assay [3], 6.37 (inactive); in [4], -0.735 (inactive); in assay [5] it was 2.37 (inactive); in [6] it was -1.62 (inactive); in [7] it was 1.18. The z-score is -1.83 (inactive) in assay [8]; -0.845 (inactive) in assay [9]; -2.68 in assay [10]; -0.67 in assay [11]; 0.765 in [12]; -0.106 in assay [13]. In addition, the z-score is -2.03 in [14]; -2.35 in [15]; 5.61 in assay [16]; -1.1 (inactive) in assay [17]; -0.0846 in [18]; 0.0581 in assay [19]. In assay [20], the z-score is 0.364 (inactive). The composite z-score in [2] is -0.0003.

In the case of `CC(=O)O[C@H]1C2=CO[C@H](C)[C@H]3[C@H]4C5=C([C@H](O)[C@H]6O[C@H]6C5=O)[C@H](OC4C)[C@@]23C(=O)[C@@H]2O[C@@H]21` (stereo not given in full), the z-score in assay [1] is -0.16 (inactive); in [3] it was -0.312 (inactive); in assay [4] it was -0.431 (inactive); in assay [5], 0.128 (inactive); in assay [6], 0.1 (inactive); in assay [7] it was -1.05. For the same compound, the z-score was -0.717 (inactive) in assay [8]; -0.891 (inactive) in assay [9]; -0.242 in [10]; -1.7 in assay [11]; -0.827 in assay [12]; -3.46 in assay [13]. In addition, the z-score is -3.43 in [14]; -3.37 in assay [15]; -3 in assay [16]; 0.12 (inactive) in assay [17]; -0.871 in assay [18]; -2.88 in assay [19]. For the same compound, the z-score in [20] was -2.43 (inactive). In addition, in assay [2], the composite z-score was -0.0477.

As to `O=C1C=C[C@@H](O)[C@@H]2[C@@H]3C(=O)N(C[C@@H]4CCCO4)C(=O)[C@@H]3CC[C@@H]12`, the z-score in assay [1] was 0.0413 (inactive); in assay [3] it was 1.08 (inactive); in assay [4] it was 0.979 (inactive); in assay [5], -0.0029 (inactive); in assay [6] it was 0.281 (inactive); in [7], -0.382. For the same compound, the z-score in [8] is 1.71 (inactive); in assay [9] it was -0.0876 (inactive); in [10], 0.283; in [11], -0.663; in assay [12], 0.316; in [13], 0.324. Further, the z-score in assay [14] is -0.121; in [15], 0.757; in assay [16], 1.09; in [17] it was 0.0236 (inactive); in assay [18], -0.643; in assay [19], 0.744. Further, the z-score in assay [20] was -0.379 (inactive). The compound further came in with a composite z-score in [2] of 0.0313.
